Data published in PubChem BioAssay AID588475 (Sanford-Burnham Center for Chemical Genomics, 2011).
About 2,100 (0.6%) of roughly 350,000 compounds were called active.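 The calls were made as follows: active = inhibition of the ligand-induced calcium signal above about 50% at the single tested concentration (limit read from the data); inactive = the rest.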 The list comes from a sample in which actives are over-represented; it also holds similar structures and randomly drawn compounds.

Test: blockers of CRF-evoked CRF-R2/CRF-BP calcium response – cell-based, HEK293, calcium dye fluorescence, uHTS, primary screen (AID 588475)
Conditions: CRF-induced calcium fluorescence, at 11.8 µM, active compounds read high

Structure (SMILES)	inhibition
Cc1cccc(-c2nc(CS(=O)CC(=O)NC(C)CCc3ccccc3)c(C)o2)c1 (stereo not given)	-5.77% (inactive)
O=C(NCC(F)(F)F)c1ccc(S(=O)(=O)NCCc2ccc3c(c2)OCCO3)cc1	2.25% (inactive)
CC(=O)Oc1c(C(=O)c2nnc(C)o2)c(=O)n(Cc2ccccc2)c2ccccc12	-18.6% (inactive)
COCc1cc(=O)[nH]c(SC)n1	9.17% (inactive)
FC(F)(F)Oc1ccc(NC(=S)NCc2ccccc2)cc1	44.6% (inactive)
COc1cccc(-n2c(SCC(=O)NC3CCS(=O)(=O)C3)nc3ccccc3c2=O)c1 (stereo not given)	3.38% (inactive)
Cc1nc2ccc(NC(=O)c3cccc(S(=O)(=O)N4CCOCC4)c3)cc2s1	116% (active)
Cc1ccc(OCc2nnc(NC(=O)OCC(C)C)s2)cc1	-2.73% (inactive)
Cc1ccc(-n2cc3ccc([N+](=O)[O-])cc3n2)cc1	-2.01% (inactive)
Cc1cc2c(cc1C)NC(c1ccccn1)C1=C(CC(C)(C)CC1=O)N2 (stereo not given)	7.43% (inactive)
O=C(O)C1=C(C(=O)O)C2CCC1C2	17.1% (inactive)
CC(C)OP(=O)(OC(C)C)C(Nc1ccccc1)c1cccc([N+](=O)[O-])c1 (stereo not given)	-23.4% (inactive)
CCCOc1cccc(C(=O)Nc2nnn(CCC)n2)c1	-20.2% (inactive)
COc1cccc(C(=O)N2CCCC(CCC(=O)NCc3ccc(F)c(F)c3)C2)c1 (stereo not given)	50.4% (active)
COc1ccc(C2=NOC(Cn3nc(C(=O)NCc4ccc5c(c4)OCO5)cc3-c3ccccc3)C2)cc1 (stereo not given)	1.87% (inactive)
O=C(CSc1nnc(CNC(=O)c2ccc(F)cc2)o1)Nc1ccc2c(c1)OCO2	-5.95% (inactive)
COc1ccccc1C1=CC(=O)CCC1	9.84% (inactive)
CC(=O)n1cc([C@H]2C=C(C(=O)N3CCOCC3)O[C@@H](OCc3ccc(CO)cc3)C2)c2ccccc21	-5.43% (inactive)
O=C(COC(=O)c1cncc(Br)c1)Nc1ccc(S(=O)(=O)N2CCOCC2)cc1	5.84% (inactive)
CN(C)CCN(C(=O)C1=COCCO1)c1nc2ccc(Cl)cc2s1	-9.68% (inactive)
CC(C)(C)NC(=O)Cn1cnc([N+](=O)[O-])n1	4.8% (inactive)
Cc1c(NC(=O)c2coc(=O)c(Br)c2)c(=O)n(-c2ccccc2)n1C	-18.5% (inactive)
O=C(Cc1cccs1)N(CC1CCCO1)C1(C(=O)NC2CCCCC2)CCCCC1 (stereo not given)	-14.9% (inactive)
CCCN(CC(=O)Nc1ccccc1C)C(=O)c1ccc2[nH]c3c(c2c1)CC(C)CC3 (stereo not given)	-10.4% (inactive)
Cc1cc(NC(=O)CN2C(=O)NC(CC(C)C)C2=O)no1 (stereo not given)	56.2% (active)
CC1(C)C/C(=N/Nc2ccc([N+](=O)[O-])cc2[N+](=O)[O-])C(C)(C)O1	-6.77% (inactive)
COc1ccc(Br)cc1/C=N/Nc1ccc(S(=O)(=O)Nc2ccccc2C(=O)O)cc1[N+](=O)[O-]	14.6% (inactive)
CCOc1ccc(NC(=O)Nc2cc(C)ccc2OC)cc1	54.1% (active)

Structure (SMILES)	inhibition
COc1ccc(OC)c(CNC(=O)Cn2nc(C)c3c(C)n(-c4ccc(C)cc4)nc3c2=O)c1	9.58% (inactive)
Cn1nc(-c2ccccc2)c2cc([N+](=O)[O-])ccc21	-1.55% (inactive)
CCOc1ccc(NC(=O)Nc2cc(C)on2)cc1	-27.8% (inactive)
CC(C)=N/N=C1/NC(=O)C(Cc2ccccc2)S1 (stereo not given)	2.42% (inactive)
Nc1nc(SCC(=O)Nc2cc(C(F)(F)F)ccc2Cl)[nH]c(=O)c1NC(=O)c1ccco1	0.81% (inactive)
CCNC(=O)CC1C(=O)N(c2ccc(F)cc2)C(=O)N1CCc1sccc1C (stereo not given)	3.16% (inactive)
c1ccc(C(=NNc2nc3ccccc3s2)c2ccccn2)cc1	-36.8% (inactive)
CCOc1ccc(NC(=O)CCC(=O)NNC(=O)NC2CCCCC2)cc1	9.93% (inactive)
N#C/C(=C(/O)Cc1cccc2ccccc12)c1nc2ccccc2s1	60.4% (active)
Cc1nn(-c2ccccc2)c(C)c1/C=C/C(=O)OC(C)C(N)=O (stereo not given)	23.7% (inactive)
O=C(O)C(NS(=O)(=O)c1cccc2nsnc12)c1ccccc1 (stereo not given)	8.07% (inactive)
Fc1ccccc1CNC(=S)Nc1ccc(Cl)cc1	66% (active)
CCS(=O)(=O)C1=NSC2=NC(=O)/C(=C\c3ccc(OS(=O)(=O)c4ccccc4)cc3)C(=N)N21	0.32% (inactive)
COc1cccc(OC)c1C(=O)N1CCN(Cc2cccnc2)CC1	56.1% (active)
CN(Cc1ccc(CNC[C@H]2O[C@@H](n3cnc4c(N)ncnc43)[C@H](O)[C@@H]2O)o1)S(C)(=O)=O	15.6% (inactive)
Cc1ccc(/C=N/NC(=S)Nc2cccc(S(=O)(=O)N(C)C)c2)o1	82.9% (active)
Cc1ccccc1C(CC(=O)c1cccs1)C(C#N)C#N (stereo not given)	-24.6% (inactive)
O=C(O)CSCC(=O)Nc1ccc(C(F)(F)F)cc1	-14.8% (inactive)
Cc1nn(-c2ccc([N+](=O)[O-])cc2)c(N)c1-c1ccccc1	51.6% (active)
CCCN1C2=C(C(=O)CCC2)C(c2ccc(O)c(Br)c2)C2=C1CCCC2=O	-18.3% (inactive)
Cc1nn(C)c(Oc2ccccc2)c1CCNS(=O)(=O)c1ccc(F)cc1	-3.36% (inactive)
CC1Cc2ccccc2N1C(=O)Cn1cnc2ccccc2c1=O (stereo not given)	0.2% (inactive)
C=CCNC(=S)N/N=C/c1ccc(OCc2ccccc2)cc1	95.3% (active)
Cc1nc(C)c(C(=O)N(c2ccc(C)c(C)c2)C(C(=O)NCc2ccco2)c2ccccc2)s1 (stereo not given)	-3.65% (inactive)
Cc1ccc(NC(=O)c2oc3ccccc3c2C)c([N+](=O)[O-])c1	-13.1% (inactive)
Cc1ccccc1-c1cc(C(=O)NCc2cccs2)n(CC2CC(c3cccnc3)=NO2)n1 (stereo not given)	9.77% (inactive)
Cc1cccc(N(C(=O)c2sc(C)nc2C)C(C(=O)NCC2CCCO2)c2ccccc2)c1 (stereo not given)	54.8% (active)
